120 molecules from PubChem BioAssay AID489025 (Southern Research Specialized Biocontainment Screening …, 2010) can be followed below.

One may read the viability as a read-out of living cells in per cent, often relative to untreated cells.

In all, about 2,300 compounds went through this assay and about 790 (34%) were called active. The list shows a part of the results. Potency and affinity values are given separately. A number with no mark means an inactive call. The rule behind the calls is not given here.

This experiment in a line: THP-1 cell cytotoxicity, dose response, cytotoxicity control for non-replicating M. tuberculosis project (AID 489025). To be noted: THP-1 cell viability; series mostly up to 40 µM; viability: at the top concentration.
Take `Nc1ccc2c(c1)oc1ccccc12`: the “viability” value was 101%. `COc1ccc(N2CCN(CC(=O)NC(=O)NC(C)(C)C)CC2)cc1`: the “viability” value was 96.5%. Regarding `O=C(c1ccc([N+](=O)[O-])cc1[N+](=O)[O-])N1CCc2ccccc21`, the “viability” value is 103%. As to `Cc1cc(C)n(C(=O)c2ccc([N+](=O)[O-])cc2[N+](=O)[O-])n1`, the “viability” value was 96%. With `CCC1(O)CC(c2ccccc2)=NN1C(=O)c1ccccc1F` (stereo not given), the “viability” value is 102%.

`CCOC(=O)C(C)(C)n1nnc(-c2ccc([N+](=O)[O-])cc2)n1`: the “viability” value is 116%. As for `CCOC(=O)C1CCN(C(=O)COc2cc(C)c(Br)c(C)c2)CC1`, the “viability” value is 110%.

As for `O=C(COc1ccccc1)Nc1ccc(Cl)cn1`, the “viability” value is 83.5%. `FC(F)c1nnc2ccc(Cl)nn12`: the “viability” value was 72.5%. As for `O=Cc1coc2ccc3ccccc3c2c1=O`, the “viability” value was 81.1%.

For `COC(=O)COc1cccc(NC(=O)c2cccc(C)c2)c1`, the “viability” value is 77.6%.

Consider `COc1ccc(-c2noc(CCC(=O)Nc3cccc(C)c3)n2)cc1`, for which the “viability” value is 113%.

Consider `CCOC(=O)COc1ccc(C(=O)c2ccccc2)c(O)c1`, for which the “viability” value is 109%. Regarding `CC(C)c1cc(C(=O)N/N=C/C=C/c2ccccc2)n[nH]1`, the “viability” value was 75.9%.

Consider `COc1ccc(S(=O)(=O)NCc2ccc3c(c2)cc(C)n3C)cc1`, for which the “viability” value was 95.4%.

With `Cc1nnc(N/N=C/c2cccc(OCc3ccc(Cl)c(Cl)c3)c2)n1N`, the “viability” value is 79.3%. As for `O=C(OCc1nc2ccccc2s1)c1ccc(Br)o1`, the “viability” value was 115%. Consider `CCOC(=O)CCCNC(=O)COC(=O)c1cc(Br)c(Br)s1`, for which the “viability” value was 105%.

In the case of `O=C(N/N=C/C(Br)=C/c1ccccc1)c1cnccn1`, the “viability” value is 95.2%. As for `CCOc1ccc(-c2ccc(C=O)o2)c([N+](=O)[O-])c1`, the “viability” value is 70.5%. In the case of `C/C(CC(=O)Nc1ccc(N(C)C)cc1)=N\NC(=O)c1ccncc1`, the “viability” value was 107%.

As for `Cc1ccc(C)c(NC(=O)c2cc([N+](=O)[O-])cc([N+](=O)[O-])c2)c1`, the “viability” value is 107%. As for `Cc1cc(Cl)ccc1OC(C)C(=O)Nc1ccc([N+](=O)[O-])cn1` (stereo not given), the figure is 79.7%. As to `O=C1CC(=O)CC(c2ccccc2)C1`, the “viability” value is 106%. For `O=C1CC(N2CCC(c3nc4ccccc4o3)CC2)C(=O)N1` (stereo not given), the “viability” value is 99.5%. With `O=[N+]([O-])c1ccc(N2CCN(Cc3ccc([N+](=O)[O-])o3)CC2)cc1`, the “viability” value is 89.6%.

Regarding `O=[N+]([O-])c1ccc(CN2CCN(c3ccc(F)cc3)CC2)o1`, the “viability” value was 106%. To `O=[N+]([O-])c1ccc(CN2CCN(c3ccccc3)CC2)o1` belongs 126%. In the case of `COc1cccc(OCC(=O)NNC(=O)c2cccs2)c1`, the “viability” value was 102%. In the case of `O=C(c1cccs1)N1CCN(c2ccc(Cl)cc2)CC1`, the “viability” value was 85%. Take `O=C(NNC(=O)c1cccs1)c1ccc(Br)o1`: the “viability” value is 95.2%. As for `CCOC(=O)NC(=O)COC(=O)CCCSc1nc2ccccc2s1`, the “viability” value is 119%. On to `O=C(Cc1ccc(F)cc1)Nc1ccc(Cl)cn1`, for which the “viability” value was 92.7%.

As to `Cc1ccc2nc(C)c3c(c2c1)SCC3`, the “viability” value was 91.6%. `COc1ccc(OCC(=O)Nc2ccc(N3CCN(C(=O)c4ccco4)CC3)cc2)cc1`: the “viability” value is 103%.

`Nc1scc(-c2ccncc2)c1Cl`: the “viability” value was 101%. On to `CCOC(=O)COc1ccc2c(c1)C(=O)CC(C)(c1cccnc1)O2` (stereo not given), for which the “viability” value is 105%.

As to `Oc1cc(NCc2cccnc2)ccc1-c1nc2ccccc2o1`, the “viability” value is 72.7%. For `COc1cc(/C=N/Nc2cccc3cccnc23)cc(OC)c1O`, the “viability” value was 104%. For `C/C(O)=C\c1nc2ccccc2oc1=O`, the “viability” value was 70.5%. With `CCc1nnc(N/N=C/c2ccc(N3CCC(C)CC3)c([N+](=O)[O-])c2)n1N`, the “viability” value is 85.3%. In the case of `COc1cc(/C=N/N(C)C)ccc1OC(=O)c1cccs1`, the “viability” value is 95%.

For the molecule `O=C(COc1ccc2c(c1)CCC2)Nc1ccccn1`, the “viability” value is 99.8%. In the case of `Cc1cccc2c(CC(=O)O)noc12`, the “viability” value is 101%. As for `COc1ccc(/C=C/c2nc3ccccc3c(=O)o2)cc1`, the figure is 80.8%; as for `COc1cc(OC)cc(-c2nc3ccccc3c(=O)o2)c1`, 102%; as for `O=C(C/C=N\OCc1ccc([N+](=O)[O-])cc1)Nc1ccc(Cl)cc1`, 101%. As for `O=C(COC(=O)CC1CCCC1)Nc1ccc(OC(F)F)cc1`, the figure is 130%; as for `COCCCNC(=O)COC(=O)c1ccc(-c2nc3ccccc3s2)s1`, 93.4%.

Turning to `CC(C)Cn1c(N)c(C(=O)COC(=O)c2ccc([N+](=O)[O-])o2)c(=O)n(C)c1=O`, the “viability” value was 94.1%. `CCc1ccc(C(=O)COC(=O)c2ccc(Cl)nc2)cc1`: the “viability” value is 95.8%. As for `Oc1oc(-c2ccco2)nc1C=Nc1cccc(Cl)c1`, the figure is 99.7%. On to `CCCCCn1nnc2c(=O)oc3ccccc3c21`, for which the “viability” value is 97.3%. As to `CCOc1ccc(OCC(=O)OCc2cc(=O)n3cc(Br)ccc3n2)cc1`, the “viability” value was 97.9%.

Turning to `CCOC(=O)c1nc2sc3c(c2c(=O)[nH]1)CCC(C)C3` (stereo not given), the “viability” value is 87.8%.

In the case of `COc1cccc(COC(=O)CCNC(=O)c2ccc(Cl)cc2)c1OC`, the “viability” value is 112%. As for `Nc1nonc1C(=O)NCCN=Cc1cc(Cc2ccccc2)cc(Br)c1O`, the figure is 96.6%; as for `COc1ccccc1C(c1nnnn1Cc1ccccc1)N1CCC(C(N)=O)CC1` (stereo not given), 104%. Regarding `CCCCNC(=O)N1CCc2ccccc2C1`, the “viability” value was 120%. In the case of `C/C(=N\NC(=O)c1ccc([N+](=O)[O-])c(C)c1)c1ccccc1Cl`, the “viability” value is 88.1%. As for `COc1ccc(N=N/C(=C\O)C(=O)c2ccco2)cc1`, the figure is 106%; as for `CCOC(=O)c1cc(-c2c(Cl)cccc2Cl)no1`, 94.5%; as for `Cc1ccc(C(=O)O/N=C(\N)c2cccc([N+](=O)[O-])c2)cc1`, 98.6%.

As to `Cc1[nH]c2ccccc2c1C(=O)C(C)OC(=O)c1ccc([N+](=O)[O-])o1` (stereo not given), the “viability” value was 81.2%. To `O=C(OCCCOC(=O)c1ccc([N+](=O)[O-])o1)c1ccc([N+](=O)[O-])o1` belongs 99.9%; to `N=c1oc2ccccc2cc1C(=O)NC1CCCCCC1`, 108%; to `O=C(Nc1nccs1)c1cc2cc(Cl)ccc2oc1=O`, 87.5%. To `CCOC(=O)c1cn(Cc2cccc(Cl)c2)nn1` belongs 106%; to `O=C(COC(=O)c1cccc(C(F)(F)F)c1)NCc1ccccc1`, 117%; to `CSc1ccccc1NC(=O)c1cc(C(C)C)on1`, 101%. Take `CCCCNS(=O)(=O)c1ccc(OCC(=O)OC)cc1`: the “viability” value was 89.7%.

For the molecule `O=c1oc(/C=C/c2ccc([N+](=O)[O-])s2)nc2ccccc12`, the “viability” value is 83.4%. Turning to `C=C(C)C1Cc2cc3ccc(=O)oc3cc2O1` (stereo not given), the “viability” value is 85.2%. With `C/C(=N\NC(=O)c1nn(C)cc1Cl)c1ccncc1`, the “viability” value was 107%.

With `CCOc1ccc(-c2cc(CCCC(=O)NCCC(C)C)no2)cc1`, the “viability” value was 103%.

`O=c1c(=Nc2ccccc2O)c(=O)c2ccccc12`: the “viability” value was 105%.

On to `O=C(O)c1[nH]c(=O)[nH]c(=O)c1F`, for which the “viability” value was 80.6%. `CCOC(=O)CN1NC2(CCC(C)CC2)NC1=S` (stereo not given): the “viability” value is 86.5%. As for `CCc1cc(C(c2ccncc2)N2CCN(C)CC2)c(NC(=O)c2ccccc2)s1` (stereo not given), the “viability” value was 106%. `Cc1ccc(C(=O)Oc2cccc(-n3cnnn3)c2)cc1`: the “viability” value was 87.2%. For the molecule `CCc1ccc(NC(=O)C(=O)NNC(=O)c2cccc(OC)c2)cc1`, the “viability” value is 77.2%.

For the molecule `COC(=O)COc1ccc(-c2ccc(F)cc2)cc1C=O`, the “viability” value was 87.1%. Consider `Cc1ccc(OCC(=O)N/N=C/c2ccc([N+](=O)[O-])o2)cc1`, for which the “viability” value was 100%.

For the molecule `COc1ccc(/C=N/NC(=O)C(=O)NCc2cccnc2)cc1OC`, the “viability” value is 117%. For the molecule `O=[N+]([O-])c1ccc(/C=N/NS(=O)(=O)c2ccc(Cl)cc2)o1`, the “viability” value was 90%. As to `Cc1ccc(CCC(=O)Nc2ccc([N+](=O)[O-])cc2)o1`, the “viability” value was 106%.

As to `Cc1ccc(CCC(=O)Nc2cc(Cl)ccc2Cl)o1`, the “viability” value was 95.1%. Turning to `Cc1ncsc1CCOC(=O)c1ccc([N+](=O)[O-])cc1`, the “viability” value was 88.5%.

As to `Oc1ccc(Br)cc1-c1ccn[nH]1`, the “viability” value is 94.1%. With `CCCCNC(=O)COC(=O)c1cc(F)c(F)cc1Cl`, the “viability” value is 125%. With `C=Cc1cccc(NC(=O)COc2ccccc2)c1`, the “viability” value was 90.2%.

With `Cc1nn(-c2ccccc2)nc1C(=O)c1c(C)[nH]n(-c2ccccc2)c1=O`, the “viability” value is 84.6%. As to `CCC(C)c1ccc(O)c(/C=N/O)c1` (stereo not given), the “viability” value was 94.4%. As to `O=[N+]([O-])c1cc2oc3c(c2c(C=NCc2ccccc2)c1O)CCCC3`, the “viability” value is 118%.

For `O=C(N/N=C/C=C/c1ccco1)c1ccncc1`, the “viability” value is 96.7%. For `Nc1ccc(C(=O)N/N=C\C=C\c2ccc([N+](=O)[O-])cc2)cc1`, the “viability” value was 118%. As to `O=C(COC(=O)CCC(=O)c1ccc(F)cc1)Nc1ccc(F)cc1F`, the “viability” value was 110%. As to `COc1cccc(OC(=O)c2cc3ccccc3oc2=O)c1`, the “viability” value was 101%. For `CCC(=O)N1CCN(c2cc3c(cc2F)c(=O)c(C(=O)O)cn3CC)CC1`, the “viability” value was 119%. Consider `CC(C)OC(=O)CCCCCN1C(=O)CSC1=S`, for which the “viability” value was 106%. Consider `O=C(OCC#CCSc1nnc(-c2ccccc2)o1)c1ccco1`, for which the “viability” value is 91.4%.

Regarding `COC(=O)CCCCCN1C(=O)/C(=C\c2ccncc2)SC1=S`, the “viability” value is 75.8%. As to `Cc1ccc(C(=O)c2cncc(Br)c2)cc1`, the “viability” value is 86.4%. Regarding `CCCCN1C(=O)C2(NNc3ccccc3O2)c2ccccc21` (stereo not given), the “viability” value is 77.2%. With `COC(=O)COc1ccc2c(=O)c(Oc3ccccc3)c(C)oc2c1`, the “viability” value was 113%. As for `NC(N)=N/N=C/c1cc([N+](=O)[O-])ccc1O`, the figure is 119%; as for `O=C(C/C=N\OCc1ccc([N+](=O)[O-])cc1)Nc1ccc(Br)cc1`, 91.5%.

As to `O=C(NCC1CCCCC1)c1ccc([N+](=O)[O-])cc1`, the “viability” value is 112%. Turning to `O=C(NNc1ccc([N+](=O)[O-])cc1)C1CC2CCCC(C1)C2=O` (stereo not given), the “viability” value is 124%. To `CCCC(=O)Nc1cccc(-c2nc3ccccc3c(=O)o2)c1` belongs 110%; to `C#CCOc1coc(COC(=O)c2ccccc2)cc1=O`, 93.3%. To `CC1C/C(=N/N2C(=O)CSC2=S)CC(C)(C)C1` (stereo not given) belongs 127%; to `CCCCCCC1CC(C)(C(=O)CNc2nncs2)OC1=O` (stereo not given), 115%; to `CC1=NN(C(=O)c2csc(C)c2C)C(O)(C(F)(F)F)C1` (stereo not given), 90.6%.

With `Nc1cccn2c(-c3ccc(Cl)cc3)cnc12`, the “viability” value is 89.2%. For `Cc1ccc(C(=O)Nc2nccs2)cc1`, the “viability” value was 78.5%. For `CCN1CCN(C(=O)CN(Cc2ccccc2)S(C)(=O)=O)CC1`, the “viability” value is 85.7%. With `C/C(=N\NC(=O)c1cc([N+](=O)[O-])cc([N+](=O)[O-])c1)c1ccco1`, the “viability” value was 93%. Turning to `CC(C)c1ccc(C2=C(O)c3ccccc3C(=O)C2=O)cc1`, the “viability” value is 112%. In the case of `N#CC1=C(N)Oc2n[nH]c(-c3cccnc3)c2C1c1ccc([N+](=O)[O-])o1` (stereo not given), the “viability” value was 114%.
